# Screening data deposited in PubChem BioAssay by several laboratories.
# Only a selection was taken, and hits are over-represented in it overall.
# PostGolgi yeast – growth inhibition of a yeast mutant, post-Golgi transport screen; post-Golgi transport phenotypic cell assay; inhibition, % at 10 µM; 98,000 compounds, 0.9% hits; AID 739;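 further: yeast cells grown in 1536-well plates; yeast grown about 18 h at 30C before absorbance read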
# S1P2 antag – S1P2 (human) receptor antagonism | cell-based S1P2 antagonist assay, inhibition at 5 uM | 97,000 compounds, 0.21% hits | AID 736 | inhibition, % at 5 µM | O95136; in the data active means inhibition above about 45%;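 further: CRE beta-lactamase reporter cells expressing human S1P2 stimulated with S1P; 0% = agonist at EC80 alone and 100% = agonist plus reference antagonist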
# Target sequence (O95136 whole entry, looked up): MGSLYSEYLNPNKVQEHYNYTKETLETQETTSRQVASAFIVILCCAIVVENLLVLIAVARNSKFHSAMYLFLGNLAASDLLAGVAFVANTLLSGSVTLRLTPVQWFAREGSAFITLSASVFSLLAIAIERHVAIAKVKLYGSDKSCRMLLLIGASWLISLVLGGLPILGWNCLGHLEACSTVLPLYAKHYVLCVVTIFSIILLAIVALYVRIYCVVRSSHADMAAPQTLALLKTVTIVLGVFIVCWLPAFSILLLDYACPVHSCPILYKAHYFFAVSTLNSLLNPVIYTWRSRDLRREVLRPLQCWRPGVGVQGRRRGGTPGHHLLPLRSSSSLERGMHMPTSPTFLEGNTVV
# GALR2 agonist – GALR2 (human) receptor agonism | O43603 | GALR2-expressing cells, agonist activation read-out | activation, % (no concentration beside the values) | 140,000 compounds, 0.48% hits; in the data active means activation above about 5%, passing the limit was not always enough;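 further: 0% = vehicle buffer wells and 100% = reference agonist at full effect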
# GALR2 blocker – GALR2 (human) receptor antagonism | O43603 | inhibition, % at 4 µM | GALR2-expressing cells, antagonist mode | 140,000 compounds, 0.39% hits; in the data active means inhibition above about 27%;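 further: cells stimulated with galanin 1-16 at roughly its EC80; 0% = agonist challenge control and 100% = basal control without agonist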
# PostGolgi ctrl – yeast control strain growth, post-Golgi counter-screen. efflux-deficient yeast background strain, growth absorbance A615, 16 h. inhibition, % at 10 µM. 98,000 compounds, 5% hits. AID 738
# S1P2 ag – activates the human S1P2 receptor | S1P2-expressing cell line, agonist reporter read-out | O95136 | activation, % at 4.5 µM | 97,000 compounds, 0.46% hits; in the data active means activation above about 16%;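 further: 0% = vehicle low control and 100% = maximal reference agonist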
# * = called active by the depositor; x = no result shown. Unless noted, no stated cut-off is given here; in the data, active means inhibition above about 30%; inactive means the rest.
SMILES,PostGolgi yeast,S1P2 antag,GALR2 agonist,GALR2 blocker,PostGolgi ctrl,S1P2 ag
O=C(O)CCCn1nc(-c2ccccc2)c2ccccc21,-4,x,0,5,16,x
O=C(CSc1c[nH]c2ccccc12)N1CCCc2ccccc21,5,-5,-2,-3,31*,-3
COc1cccc(CNc2cc(CSc3ccc(Cl)cc3)nc(C)n2)c1,6,-9,1,-4,25,-7
CCCCN1C2=NCCCN2c2ccccc21,3,20,-2,-9,2,-5
CCOC(=O)N1CCC2(CC1)CC(=O)c1c(ccc3oc(C(=O)O)c(C)c13)O2,0,x,0,6,9,x
CCOC(=O)c1c(C)n(C)c2ccc(OC)c(NS(=O)(=O)c3ccc(Cl)s3)c12,-7,3,-2,0,34*,-5
CN(Cc1ccccc1)C(=O)Cn1c(=O)oc2cc(S(=O)(=O)N3CCCC3)ccc21,1,23,-1,-6,35*,-2
O=C(Cn1nc(-c2ccc(Cl)cc2)c2ccccc2c1=O)Nc1cccnc1,2,-14,0,-11,12,1
COc1ccc(C(=O)C(C)Oc2cccc(NC(=O)c3cccc([N+](=O)[O-])c3)c2)cc1 (configuration not stated),x,x,-1,2,x,x
CNC(=O)COC(=O)c1cc2c(C)nn(-c3ccc(F)cc3)c2s1,2,-14,-4,9,6,1
COc1cccc(CC(=S)N2CCOCC2)c1,x,x,0,6,x,x
COc1ccc(NC(=O)CN2CCC(Cc3ccccc3)CC2)cc1S(=O)(=O)N1CCOCC1,x,x,0,-5,x,x
Cc1ccc(S(=O)(=O)N(C)Cc2ccc(-c3nnc4n3CCC4)cc2)cc1,-1,-1,-1,-5,33*,-1
O=C(COC(=O)c1ccc(S(=O)(=O)Nc2ccccc2)cc1)NCc1ccco1,-4,4,-2,-3,-1,-5
COc1cccc(-c2csc(N3CCN(C(=O)C4CCCCC4)CC3)n2)c1,-3,x,0,-4,38*,x
COC(=O)[C@@H]1C[C@]2(OC(=O)c3ccccc3)C=CC(=O)C[C@@H]2N1C(=O)OCc1ccccc1,x,x,-1,28*,x,x
CC1CN(C2CCN(S(=O)(=O)c3ccc(F)cc3)CC2)CC(C)O1 (configuration not stated),48*,1,-2,-5,30*,1
O=C(Nc1cccnc1)c1ccc2c(c1)C(=O)N(Cc1cccnc1)C2=O,28,3,-2,6,30*,-10
CCOc1ccccc1OCCCNCc1ccco1,x,x,-2,12,x,x
COC(=O)C1=CN(c2cccc(C)c2)C=C(C(=O)OC)C1c1cc(OC)c(O)c([N+](=O)[O-])c1,-2,-1,0,-14,67*,-1
COc1ccc2c(c1)C(SCC(=O)NCCc1ccc(Cl)cc1)CC(C)(C)O2 (configuration not stated),x,x,0,1,x,x
CCCCn1c(=O)c(-c2ccccc2)c(O)c2ccccc21,19,-14,0,-6,32*,-4
O=C(CSc1ncnc2c1oc1ccccc12)N1CCCc2ccccc21,0,-3,0,-4,44*,-2
CCNC(=O)COc1cccc(C(=O)NCc2ccccc2)c1,x,x,-1,2,x,x
O=C(CSc1ccccc1)Nc1ccc(-c2nc3ccccc3[nH]2)cc1,x,x,-1,-5,x,x
SMILES,PostGolgi yeast,S1P2 antag,GALR2 agonist,GALR2 blocker,PostGolgi ctrl,S1P2 ag
CNC(=O)C12CCC(C)(c3nc4cc(C)c(C)cc4nc31)C2(C)C (configuration not stated),3,-8,-2,-6,25,0
CCOC(=O)c1c(NC(=O)CN2CCCCC2)sc2c1CCC(C=O)=C2Cl,40*,13,-1,7,8,-4
O=C(Nc1nncs1)c1cccnc1Cl,x,x,-2,-1,x,x
CC(C)(C)OC(=O)N[C@@H](Cc1ccccc1)c1nnc(S(=O)(=O)Cc2cccc(F)c2)o1,18,7,3,8,22,-6
N=c1c(-c2nc3ccccc3[nH]2)cc(C(=O)c2cccs2)nn1-c1ccc(Cl)cc1,x,-29,-2,3,x,30*
S=C(Nc1ccccc1)N1CCn2c1nc1ccccc12,6,-18,0,-6,38*,-8
O=C(Nc1nnc(-c2ccc3c(c2)CCCC3)o1)c1ccc(Cl)cc1Cl,85*,8,0,-3,30,-4
COCc1nc2ccccc2n1Cc1ccc(Br)cc1,-3,-9,0,3,36*,-3
O=c1c(C(c2nnnn2C2CCCCC2)N2CCCCC2)coc2ccc(Cl)cc12 (configuration not stated),77*,x,0,2,87*,x
N#Cc1c(NC(=O)C2CC(c3ccccc3Cl)=NO2)sc2c1CCC2 (configuration not stated),-1,-6,-2,1,14,-5
CCN1CCN(c2cc(C(C)(C)C)nc3c(-c4ccccc4)c(C)nn23)CC1,21,9,2,3,76*,-4
OC(COc1ccc2c(c1)CCC2)CN1CCN(c2ccccc2F)CC1 (configuration not stated),0,0,0,-6,21,-8
CC(C)(C)C(=O)n1nc(-c2ccccc2)oc1=O,x,x,-1,-9,x,x
O=C(NCc1cc(Br)cc(Br)c1OC(=O)c1ccccc1[N+](=O)[O-])c1ccccc1,x,x,-1,4,x,x
C/C(=N/NS(=O)(=O)c1ccc(Br)cc1)c1ccc(NC(=O)c2ccc(C)o2)cc1,3,-20,-4,8,41*,-4
O=C(NC12CC3CC(CC(C3)C1)C2)c1ccc(-c2cccc(Cl)c2)o1,x,x,0,5,x,x
CN(C)c1ccc(/C=N/n2ncc3ccccc32)cc1,1,x,25*,-1,0,x
Cc1ccc(CN2CCN(/N=C/c3cc(Br)cc(Br)c3O)CC2)c(C)c1,x,x,0,-11,x,x
Cc1ccc2nc(N/C(N)=N/S(=O)(=O)c3ccc([N+](=O)[O-])cc3)nc(C)c2c1,x,x,0,16,x,x
CC1(C)Cc2c(cnn2-c2ccccc2)C(=O)/C1=N\NC(=O)c1ccccc1O,2,-16,-1,0,27,-3
Cc1ccc(CNc2ccc(S(=O)(=O)N3CCOCC3)cc2[N+](=O)[O-])cc1,x,x,1,-22,x,x
COc1ccc(/C=N/NC(=O)c2nc(-c3ccccc3)cc(-c3ccccc3)n2)cc1O,x,x,0,3,x,x
Cc1ccc(C(=O)C(OC(=O)CN2C(=O)c3ccccc3C2=O)c2ccccc2)cc1C (configuration not stated),-7,7,-2,3,6,-1
Cc1ccc(CNC(=O)CCc2nc(-c3cccs3)no2)cc1,-7,6,-2,7,43*,-7
CC(C)N(C(=O)C(F)(F)F)C(C(=O)NC1CCCCC1)c1ccncc1 (configuration not stated),x,-39,-1,-5,x,2
CC1CCCCC1NC(=O)CSc1nnnn1-c1ccccc1 (configuration not stated),38*,-6,-1,-3,-2,-3
Cn1c(SCC(=O)N2CCCc3ccccc32)nnc1-c1c[nH]c2ccccc12,10,22,-1,-6,-2,-5
